# Experimental data as given in PubChem BioAssay (NCATS).
# Records with an inconclusive call do not appear. A call without a number means that no potency is given here. Activity calls are given as the source filed them. Unless noted, calls come from the whole dose curve; as a rule, active = well fitted curve in the direction sought with a large enough effect; inconclusive = small, poorly fitted or top-dose-only effect, or another doubt; inactive = no such curve, though single readings can be large; an effect the other way counts as inactive or inconclusive.
# Legend:
# [1] = High-throughput drug toxicity screening in the BPDCN cell line Gen2.2 (AID 1224824; call rule not given here;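 note: cells exposed to compounds for 48 h before reading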); details: Gen2.2 BPDCN cells; at 45.8 µM (top of the series)
# In short: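 Seed 500 exponentially growing Gen2.2 cells/well; add compounds by pin tool; incubate 48 h, 37 °C, 5% CO2; add CellTiter-Glo, 15 min RT; read luminescence. % activity vs DMSO (100%) and bortezomib (0%).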
# [2] = High-throughput drug toxicity screening in the BPDCN cell line Cal-1 (AID 1224825; call rule not given here); details: Cal-1 BPDCN cell viability, qHTS; at 45.8 µM (top of the series)
# In short: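 Cal-1 cells, 500 per well in phenol-red-free RPMI with 10% FBS, exposed to compounds for 48 hours at 37C, 5% CO2. Viability read by CellTiter-Glo luminescence; percent activity normalized to DMSO (100%) and 9.2 uM bortezomib final (0%).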
# [3] = qHTS assay for measurement of the activity of small molecule inhibitors on Zika virus induced Caspase-3 activity in human astrocytoma cells (AID 1224859); details: SNB-19 ZIKV-induced caspase-3/7, luminescence, 6 h; series mostly up to 45.7 µM
# In short: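 SNB-19 astrocytoma cells, 250/well, pretreated 1 h with compounds, then Zika virus at 2 FFU/cell for 6 h at 37 C; Caspase-Glo 3/7 luminescence after 30 min; percent inhibition normalised to uninfected and infected controls.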
# [4] = qHTS Screen of the MIPE 4.0 Collection Against Ewings Sarcoma (RDES) (AID 1259252); details: RD-ES Ewing sarcoma viability, CellTiter-Glo, 48 h; series mostly up to 45.8 µM; note: nearly all actives have a fitted effect of over 35% in size; note: potency is the fitted concentration of half-maximal effect
# In short: (§1)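 Log-phase cells in RPMI with 5% FBS attached for 4 h, then received compounds as a titration for 48 h at 37C, 5% CO2. Viability was read by CellTiter-Glo luminescence and normalized to DMSO and no-cell wells.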
# [5] = qHTS Screen of the MIPE 4.0 Collection Against Ewings Sarcoma (TC71) (AID 1259253); details: TC71 Ewing sarcoma viability, CellTiter-Glo, 48 h; series mostly up to 45.8 µM; note: nearly all actives have a fitted effect of over 40% in size; note: potency is the fitted concentration of half-maximal effect
# In short: as §1
# [6] = qHTS Screen of the MIPE 4.0 Collection Against Ewings Sarcoma (EW8) (AID 1259255); details: EW8 Ewing sarcoma viability, CellTiter-Glo, 48 h; series mostly up to 45.8 µM; note: nearly all actives have a fitted effect of over 35% in size; note: potency is the fitted concentration of half-maximal effect
# In short: as §1
# [7] = qHTS Screen of the MIPE 4.0 Collection Against Ewings Sarcoma (TC32) (AID 1259256); details: TC32 Ewing sarcoma viability, CellTiter-Glo, 48 h; series mostly up to 45.8 µM; note: nearly all actives have a fitted effect of over 45% in size; note: potency is the fitted concentration of half-maximal effect
# In short: as §1
# [8] = qHTS assay for measurement of the activity of small molecule inhibitors on Zika virus induced Caspase-3 activity in human iPSC derived neural progenitor cells (hNPCs) (AID 1224857); details: hNPCs ZIKV-induced caspase-3/7, Caspase-Glo luminescence, 6 h; series mostly up to 45.7 µM; note: nearly all actives have a fitted effect of over 65% in size
# In short: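 Human iPSC-derived neural progenitor cells pretreated 1 hr with compounds, then infected with Zika virus (2 FFU/cell) for 6 hours at 37 C. Caspase-3/7 measured by Caspase-Glo luminescence; % inhibition calculated from induction scaled to uninfected (0%) and infected (100%) wells.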
# [9] = qHTS assay to identify small molecule inhibitors of chordoma cells - UCH-1 (AID 1259355); details: UCH-1 chordoma viability, CellTiter-Glo, 48 h, combination; series mostly up to 46.1 µM; note: nearly all actives have a fitted effect of over 55% in size
# In short: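 Cells (800/well) were seeded and left overnight at 37 C, 5% CO2, then treated with drugs at 15 concentrations plus a combination mix of auranofin, camptothecin, doxorubicin, rubitecan and topotecan. Viability after 48hr was read by CellTiter-Glo luminescence.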
structure (smiles),measurement,setting,value
O=c1[nH]c2ccc(Cl)cc2c(N[C@@H]2CN3CCC2CC3)c1-c1nc2ccccc2[nH]1,"cell viability, % of control (lower = more cytotoxic)",[1],2.72%
same,viability (% of control),[2],2.3%
same,Potency,[3],inactive
same,Potency,[4],1660 nM (active)
same,Potency,[5],41.8 nM (active)
same,Potency,[6],74.3 nM (active)
same,Potency,[7],83.3 nM (active)
CSCC[C@@H](NC(=O)[C@@H](Cc1ccccc1)NC(=O)CNC(=O)CNC(=O)[C@@H](N)Cc1ccc(O)cc1)C(=O)O,"cell viability, % of control (lower = more cytotoxic)",[1],140%
same,viability (% of control),[2],134%
same,Potency,[8],inactive
same,Potency,[4],inactive
same,Potency,[5],inactive
same,Potency,[6],inactive
same,Potency,[7],inactive
C[C@@H]1O[C@@H](O[C@@H]2C=C3CC[C@@H]4[C@@H](CC[C@]5(C)[C@H](c6ccc(=O)oc6)CC[C@@]45O)[C@@]3(C)CC2)[C@H](O)[C@H](O)[C@H]1O,"cell viability, % of control (lower = more cytotoxic)",[1],16.6%
same,viability (% of control),[2],3.76%
same,Potency,[8],inactive
same,Potency,[4],41.8 nM (active)
same,Potency,[6],16.6 nM (active)
same,Potency,[7],23.5 nM (active)
CO[C@H]1CCC(O[C@H]2C[C@H]([C@]3(C)CC[C@]4(C[C@H](O)[C@@H](C)[C@@H]([C@@H](C)C=C(C)C(=O)[C@H](C)C[C@H](C)C(=O)O)O4)O3)O[C@]3(O[C@@H]([C@H]4O[C@@](O)(CO)[C@H](C)C[C@H]4C)C[C@H]3C)[C@H]2C)O[C@H]1C (stereo partly drawn),"cell viability, % of control (lower = more cytotoxic)",[1],92%
same,viability (% of control),[2],72.5%
same,Potency,[3],inactive
same,Potency,[4],418 nM (active)
same,Potency,[6],372 nM (active)
same,Potency,[7],418 nM (active)
O=C(Nc1ccncc1)C(=O)c1cn(Cc2ccc(Cl)cc2)c2ccccc12,Potency,[4],93.5 nM (active)
CN1C2CCC1CC(OC(=O)c1cc(Cl)cc(Cl)c1)C2 (stereo not drawn),Potency,[8],inactive
same,Potency,[3],inactive
same,Potency,[9],inactive
Cc1nccc2c1[nH]c1ccccc12,Potency,[8],inactive
same,Potency,[3],inactive
O=C(O)COc1nc(Cl)c(Cl)cc1Cl,Potency,[8],inactive
same,Potency,[3],inactive
O=C1CCCN1CC#CCN1CCCC1,Potency,[8],inactive
same,Potency,[3],inactive
Nc1ccc([N+](=O)[O-])cc1,Potency,[8],inactive
same,Potency,[3],inactive
NC(=NCCC[C@H](N)C(=O)O)N[N+](=O)[O-],Potency,[8],inactive
same,Potency,[3],inactive
Nc1ccc(Cl)cc1N,Potency,[8],inactive
same,Potency,[3],inactive
CCCN(CCC)c1c([N+](=O)[O-])cc(S(N)(=O)=O)cc1[N+](=O)[O-],Potency,[8],inactive
same,Potency,[3],inactive
CS(=N)(=O)CC[C@H](N)C(=O)O (stereo partly drawn),Potency,[8],inactive
same,Potency,[3],inactive
Nc1ccc(Cl)cc1,Potency,[8],inactive
same,Potency,[3],inactive
